Screening data deposited in PubChem by National Center for Advancing Translational Sciences (NCATS).
Shown are actives, neighbours in structure and some others; about 9% of the full set was active somewhere.
Lamin A splicing – LMNA splicing modulation. HeLa LMNA splicing GFP/RFP minigene ratio, 48 h. Potency, µM (series often up to 46.1 µM), hits mostly inhibitors. AID 1487. 200,000 compounds, 0.01% hits; active means well fitted inhibition curve with a large enough effect in the signal ratio, with a control signal flat, not every such curve was filed as active; inconclusive means small, poorly fitted or top-dose-only effect, or effect the other way, or a change in a side signal; the % refers to the signal ratio
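Read-out is the ratio of GFP to DsRed2 object intensity, acquired by 488 nm laser-scanning cytometry on HeLa lamin A-EGFP minigene reporter cells. Compound incubation 48 hrs at 37 °C in Opti-MEM with 2% FBS; DMSO 0.5% final.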
ALDH1A1 inh – inhibitors of human aldehyde dehydrogenase 1A1. P00352. Purified ALDH1A1, NADH fluorescence, propionaldehyde substrate. Potency, µM (series often up to 75.3 µM), most hits filed as inhibitors. 220,000 compounds, 7.3% hits; active means well fitted inhibition curve with a large enough effect, not every such curve was filed as active; inconclusive means small, poorly fitted or top-dose-only effect, or another doubt; inactive means no such curve, though single readings can be large or run the other way
HPGD inh – HPGD (human) dehydrogenase inhibition. purified HPGD, NADH fluorescence kinetic, PGE2 substrate. Potency, µM, actives largely listed as inhibitors. AID 894. 150,000 compounds, 4.3% hits. P15428; active means well fitted inhibition curve with a large enough effect, not every such curve was filed as active; inconclusive means small, poorly fitted or top-dose-only effect, or another doubt; inactive means no such curve, though single readings can be large or run the other way
Target sequence (P15428 whole entry, looked up): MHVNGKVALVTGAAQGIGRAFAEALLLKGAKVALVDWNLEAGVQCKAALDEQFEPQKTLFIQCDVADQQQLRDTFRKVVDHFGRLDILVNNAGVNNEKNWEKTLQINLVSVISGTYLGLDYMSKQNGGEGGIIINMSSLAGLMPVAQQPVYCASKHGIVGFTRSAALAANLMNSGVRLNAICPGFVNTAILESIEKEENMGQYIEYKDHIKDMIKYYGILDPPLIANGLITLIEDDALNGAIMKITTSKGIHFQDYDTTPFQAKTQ
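20 nM HPGD preincubated 15 min at room temperature with compound in 50 mM Tris-HCl pH 8, 0.01% Tween 20. Started with 1 mM NAD+ and 30 uM prostaglandin E2; NADH fluorescence (360/450 nm) read 5 times over 30-s intervals, last minus first.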
Luc counter – counter-screen: inhibitors of Kinase-Glo firefly luciferase. Q27757. Kinase-Glo luciferase, ATP luminescence, 8 min. Potency, µM (series often up to 38.3 µM), most hits filed as inhibitors. 200,000 compounds, 0.28% hits. AID 1379; further: nearly all actives have a fitted effect of over 60% in size
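Compound is pinned into ATP-containing buffer (10 uM ATP, imidazole pH 7.2, 7 mM MgCl2). Kinase-Glo luciferase reagent is then added. Light output is recorded following an 8-min room-temperature incubation.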
HTT aggregate – inhibitors of mutant huntingtin aggregate formation in PC12 cells; Potency, µM (doses to about 46.1 µM), actives largely listed as inhibitors; 220,000 compounds, 1.1% hits; AID 1688; PC12 HttQ103-GFP aggregates, Acumen cytometry, 40 h; further: nearly all actives have a fitted effect of over 60% in size
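Compounds (qHTS titration) were added to PC12 cells expressing an ecdysone-driven HTT exon 1 Q103–GFP fusion after induction with 100 nM tebufenozide. Aggregate formation was measured as GFP objects in cell lysates.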
HTT ATP protect – cytoprotection in Huntington HTT-Q103 PC12 cell model. 230,000 compounds, 0.14% hits. Potency, µM (doses to about 56.4 µM), usual class: activators. PC12 HTT-Q103 induced, cytoprotection, ATP luminescence, 40 h; further: nearly all actives have a fitted effect of over 45% in size
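PC12 cells stably carrying ecdysone-inducible Htt exon 1 (Q103)–GFP were induced with 100 nM tebufenozide (final) alongside library compounds in a dose series. Cytoprotection was scored as retained ATP by ATPlite luminescence.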
HPGD inh conf – confirmation of human HPGD inhibitors; Potency, µM (titrated, usually from 57.1 µM), most hits filed as inhibitors; 90 compounds, 90% hits; shares compounds with HPGD inh; recombinant HPGD, NADH fluorescence, PGE2 substrate; calls by dose curve
Numbers stand for hits; [ ] = dose if it differs, or a comment. Unless noted, the call rests on the fitted dose curve; in most records, active means well fitted curve in the direction sought with a large enough effect; inconclusive means small, poorly fitted or top-dose-only effect, or another doubt; inactive means no such curve, though single readings can be large; an effect the other way counts as inactive or inconclusive.

`COC(=O)CC1C(=O)NCCN1C(=O)CSc1nc2ccccc2s1` (configuration not stated) gave ALDH1A1 inh 17.8µM, Luc counter inactive, HTT aggregate inactive and HTT ATP protect inactive.
`COc1ccc(OC)c(C(=O)c2ccc(C(=O)N3CCCCC3)cc2)c1` gave Lamin A splicing inactive, ALDH1A1 inh inconclusive, HPGD inh 0.251µM, Luc counter inactive, HTT aggregate inactive, HTT ATP protect inactive and HPGD inh conf 0.199µM.
Screening Cc1ccn(Cc2n[nH]c(=S)n2Cc2ccccc2)n1 returned Lamin A splicing inactive, ALDH1A1 inh inactive, HPGD inh inactive, Luc counter inactive, HTT aggregate inactive and HTT ATP protect inactive.
`O=C(CSc1nc(-c2ccccc2)nn1C(=O)c1ccccc1)Nc1cccc([N+](=O)[O-])c1` gave Lamin A splicing inactive, ALDH1A1 inh 22.4µM, HPGD inh 1.26µM, Luc counter inactive, HTT aggregate inactive, HTT ATP protect inactive and HPGD inh conf 2.51µM.
For COc1ccccc1CNc1ccc([N+](=O)[O-])cc1C the results were ALDH1A1 inh inconclusive, Luc counter inactive, HTT aggregate inactive[9.22 µM] and HTT ATP protect inactive[10 µM].
For CCOC(=O)N1CCC(N2Cc3cccc(C(=O)N4CCN(c5cccc(C)c5C)CC4)c3C2=O)CC1 the results were ALDH1A1 inh inactive, HTT aggregate inactive and HTT ATP protect inactive.
Screening CN(C)S(=O)(=O)c1cc(NC(=O)CN2CCN(c3ccccc3F)CC2)ccc1Cl returned ALDH1A1 inh inconclusive, Luc counter inactive, HTT aggregate inactive and HTT ATP protect inactive.
CCNC(=O)c1ccc(CSc2ccc(Cl)cc2)cc1 was read as Lamin A splicing inconclusive, ALDH1A1 inh inactive, HPGD inh inactive, Luc counter inactive, HTT aggregate inactive and HPGD inh conf inconclusive.
`O=C(O)c1cccc(NC(=S)NC(NC(=O)c2ccco2)C(Cl)(Cl)Cl)c1` (configuration not stated) gave HTT aggregate inactive[9.22 µM] and HTT ATP protect inactive[10 µM].
`COC(=O)CSc1nc2nc(C)c(Br)cc2[nH]1` gave Lamin A splicing inactive, ALDH1A1 inh inactive, HPGD inh inactive, Luc counter inactive, HTT aggregate inactive, HTT ATP protect inactive and HPGD inh conf inconclusive.
COc1cc(C(=O)Nc2ccccc2N2CCOCC2)ccc1OCc1c(C)noc1C was read as Lamin A splicing inactive, ALDH1A1 inh inconclusive, HPGD inh inactive, Luc counter inactive and HTT aggregate inconclusive.
O=C(NCCSCc1ccco1)Nc1ccc(Cl)cc1 was read as Lamin A splicing inactive, ALDH1A1 inh inconclusive, HPGD inh inactive, Luc counter inactive, HTT aggregate inactive and HTT ATP protect inactive.
`Cc1ccc(C)c(S(=O)(=O)Nc2cc(SCC(=O)O)c(O)c3ccccc23)c1` gave Lamin A splicing inconclusive, ALDH1A1 inh 25.1µM, HPGD inh 0.891µM, Luc counter inactive, HTT aggregate inactive, HTT ATP protect inactive[10 µM] and HPGD inh conf 0.398µM.
Screening Cc1ccc(S(=O)(=O)NCc2ccc(C(=O)N3CCc4ccccc4C3)cc2)cc1 returned Lamin A splicing inconclusive, ALDH1A1 inh inconclusive, HPGD inh 1.41µM, Luc counter inactive, HTT aggregate inconclusive, HTT ATP protect inactive[10 µM] and HPGD inh conf 2.24µM.
CC1=NOC(=O)/C1=C/c1ccc(-c2ccc(Cl)cc2)o1 was read as Lamin A splicing inconclusive, ALDH1A1 inh 3.98µM, HPGD inh 1.12µM, Luc counter inactive, HTT aggregate inconclusive, HTT ATP protect inactive and HPGD inh conf 1.12µM.
